Results on ten compounds are retold here after PubChem BioAssay (NCI).

Assay [1] is described as follows: NCI Yeast Anticancer Drug Screen. Data for the rad50 strain (AID 155).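 Also: 0% = growth of vehicle-only cultures of the same strain.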 The following applies: S. cerevisiae rad50 strain growth inhibition, active compounds read high. Put shortly:
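Yeast carrying a defined DNA repair defect were exposed to test compounds, and growth was compared with vehicle-treated controls to give percent inhibition.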

The nature of assay [2]: NCI Yeast Anticancer Drug Screen. Data for the mec2-1 strain (AID 157). The following applies: S. cerevisiae mec2-1 strain, active compounds read high. Put shortly:
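Readout is yeast growth inhibition, normalised to vehicle-treated controls, in the mec2-1 strain exposed to compound.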

Assay [3] is described as follows: NCI Yeast Anticancer Drug Screen. Data for the sgs1 mgt1 strain (AID 161).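 Also: 0% = growth of cultures given vehicle only.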 The following applies: S. cerevisiae sgs1 mgt1 strain, active compounds read high. In short, it runs like this:
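Growth of a repair-deficient yeast mutant was monitored after compound treatment and expressed as inhibition relative to vehicle-treated cultures.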

Assay [4] in a line: NCI Yeast Anticancer Drug Screen. Data for the cln2 rad14 strain (AID 165).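 Also: 0% = growth equal to vehicle treated cultures.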 The following applies: S. cerevisiae cln2 rad14 strain, active compounds read high. Put shortly: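 Relative to vehicle controls, growth inhibition of compound-treated cln2 rad14 yeast was recorded.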
Assay [5] is described as follows: NCI Yeast Anticancer Drug Screen. Data for the bub3 strain (AID 167). The conditions noted are these: S. cerevisiae bub3 mutant strain, active compounds read high. Put shortly:
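Compounds were applied to a genetically altered yeast strain carrying a cell-cycle control defect. Growth inhibition was scored against vehicle-treated controls.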

Assay [6] can be described thus: NCI Yeast Anticancer Drug Screen. Data for the mlh1 rad18 strain (AID 175). The conditions noted are these: S. cerevisiae mlh1 rad18 strain growth inhibition, active compounds read high. Put shortly: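 Test agents were incubated with a yeast strain of defined genotype (DNA damage repair defect). Inhibition of growth was derived by comparison with vehicle-exposed cultures.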

The mark [7] stands for this setting: at 5.0 µM (retest, dose inferred, filed as 0.5).
Where [8] appears, read: at 50.0 µM (retest, dose inferred, filed as 5.0).

About 79,000 compounds went through this panel and 15% of them were active in at least one assay; those are over-represented in the sample as a whole. A number with no mark means an inactive call. Active and inactive are the calls of the source. Rule as the data show it: active = growth inhibition above about 70%; inactive = the rest.

As for `OC(CCN1CCOCC1)C1c2ccccc2Cc2ccccc21` (stereo not given), the growth inhibition in assay [1] (setting [7]) was 6%; in assay [1] (setting [8]), 74% (active); in assay [1] (at 50.0 µM), 77.2% (active); in assay [2] (setting [7]), 6%; in assay [2] (setting [8]) it was 29%; in assay [2] (at 50.0 µM), -1%. Besides, the growth inhibition was 1% in assay [3] (setting [7]); 91% (active) in assay [3] (setting [8]); 60% in assay [3] (at 50.0 µM); 1% in assay [4] (setting [7]); 30% in assay [4] (setting [8]); -28.3% in assay [4] (at 50.0 µM). Also, the growth inhibition in assay [5] (setting [7]) is 0%; in assay [5] (setting [8]), 76% (active); in assay [5] (at 50.0 µM), 46.6%; in assay [6] (setting [7]) it was 9%; in assay [6] (setting [8]) it was 81% (active); in assay [6] (at 50.0 µM), 23.4%.

On to `CN(C)CCNc1ccc([N+](=O)[O-])c2nc3ccccc3c(N)c12`, for which the growth inhibition in assay [1] (setting [7]) was -34%; in assay [1] (setting [8]), -7%; in assay [1] (at 50.0 µM) it was -1.9%; in assay [2] (setting [7]) it was -37%; in assay [2] (setting [8]), 6%; in assay [2] (at 50.0 µM), -40.8%. The growth inhibition in assay [3] (setting [7]) was 34%; in assay [3] (setting [8]) it was -24%; in assay [3] (at 50.0 µM), 45.9%; in assay [4] (setting [7]), -17%; in assay [4] (setting [8]), 0%; in assay [4] (at 50.0 µM), 8.55%. For the same compound, the growth inhibition in assay [5] (setting [7]) is -8%; in assay [5] (setting [8]), 12%; in assay [5] (at 50.0 µM), -7.15%; in assay [6] (setting [7]) it was -53%; in assay [6] (setting [8]) it was -10%; in assay [6] (at 50.0 µM), 65.8%.

For the compound `O=C(Nc1nc2ccc([N+](=O)[O-])cc2s1)C(=O)C(C1OC(=O)c2ccccc21)[N+](=O)[O-]` (stereo not given), the growth inhibition in assay [1] (setting [7]) was 8%; in assay [1] (setting [8]), 8%; in assay [1] (at 50.0 µM) it was 88.7% (active); in assay [2] (setting [7]), -7%; in assay [2] (setting [8]), -7%; in assay [2] (at 50.0 µM), 87% (active). Further, the growth inhibition is 9% in assay [3] (setting [7]); 9% in assay [3] (setting [8]); 88.9% (active) in assay [3] (at 50.0 µM); 13% in assay [4] (setting [7]); 13% in assay [4] (setting [8]); 67.6% in assay [4] (at 50.0 µM). The growth inhibition in assay [5] (setting [7]) is 4%; in assay [5] (setting [8]) it was 4%; in assay [5] (at 50.0 µM), 84% (active); in assay [6] (setting [7]), 0%; in assay [6] (setting [8]), 0%; in assay [6] (at 50.0 µM), 76% (active).

Take `O=[N+]([O-])c1c(C=Nc2ccccc2)oc(-c2c(O)ccc3ccccc23)c1-c1c(O)ccc2ccccc12`: the growth inhibition in assay [1] (setting [7]) is 1%; in assay [1] (setting [8]), 2%; in assay [1] (at 50.0 µM) it was 98.7% (active); in assay [2] (setting [7]) it was -13%; in assay [2] (setting [8]), -11%; in assay [2] (at 50.0 µM), 98.7% (active). Further, the growth inhibition is -7% in assay [3] (setting [7]); -4% in assay [3] (setting [8]); 98.8% (active) in assay [3] (at 50.0 µM); -30% in assay [4] (setting [7]); -26% in assay [4] (setting [8]); 98.5% (active) in assay [4] (at 50.0 µM). Further, the growth inhibition in assay [5] (setting [7]) was 3%; in assay [5] (setting [8]) it was 3%; in assay [5] (at 50.0 µM), 98.8% (active); in assay [6] (setting [7]), -2%; in assay [6] (setting [8]) it was -1%; in assay [6] (at 50.0 µM), 98.8% (active).

Regarding `Cc1csc(N)[n+]1CCC(=O)[O-]`, the growth inhibition is -1% in assay [1] (setting [7]); -3% in assay [1] (setting [8]); -3.95% in assay [1] (at 50.0 µM); -1% in assay [2] (setting [7]); -2% in assay [2] (setting [8]); -23.1% in assay [2] (at 50.0 µM). Moreover, the growth inhibition in assay [3] (setting [7]) is -1%; in assay [3] (setting [8]), -2%; in assay [3] (at 50.0 µM) it was -2.8%; in assay [4] (setting [7]) it was -3%; in assay [4] (setting [8]), 3%; in assay [4] (at 50.0 µM), 31.5%. For the same compound, the growth inhibition was -1% in assay [5] (setting [7]); 1% in assay [5] (setting [8]); -14.6% in assay [5] (at 50.0 µM); 0% in assay [6] (setting [7]); -3% in assay [6] (setting [8]); -24.5% in assay [6] (at 50.0 µM).

Take `Clc1ccc(OCCC(Cn2ccnc2)c2ccc(Cl)cc2Cl)c(Cl)c1` (stereo not given): the growth inhibition was 94% (active) in assay [1] (setting [7]); 98% (active) in assay [1] (setting [8]); 66% in assay [1] (at 50.0 µM); 91% (active) in assay [2] (setting [7]); 99% (active) in assay [2] (setting [8]); 55.9% in assay [2] (at 50.0 µM). The growth inhibition in assay [3] (setting [7]) was 94% (active); in assay [3] (setting [8]), 98% (active); in assay [3] (at 50.0 µM), 58.2%; in assay [4] (setting [7]), 86% (active); in assay [4] (setting [8]), 97% (active); in assay [4] (at 50.0 µM), 64%. Also, the growth inhibition is 93% (active) in assay [5] (setting [7]); 98% (active) in assay [5] (setting [8]); 48.1% in assay [5] (at 50.0 µM); 90% (active) in assay [6] (setting [7]); 98% (active) in assay [6] (setting [8]); 55.7% in assay [6] (at 50.0 µM).

Take `Clc1ccc(CN2COc3c(ccc4ccccc34)C2)cc1`: the growth inhibition is 10% in assay [1] (setting [7]); 78% (active) in assay [1] (setting [8]); 88.8% (active) in assay [1] (at 50.0 µM); 3% in assay [2] (setting [7]); 43% in assay [2] (setting [8]); 59.8% in assay [2] (at 50.0 µM). Further, the growth inhibition in assay [3] (setting [7]) was 13%; in assay [3] (setting [8]), 97% (active); in assay [3] (at 50.0 µM), 83.2% (active); in assay [4] (setting [7]), 0%; in assay [4] (setting [8]), 85% (active); in assay [4] (at 50.0 µM), 61.1%. For the same compound, the growth inhibition in assay [5] (setting [7]) was -4%; in assay [5] (setting [8]), 96% (active); in assay [5] (at 50.0 µM), 89.9% (active); in assay [6] (setting [7]) it was 1%; in assay [6] (setting [8]), 96% (active); in assay [6] (at 50.0 µM), 59%.

For the compound `CC(=O)OCc1c2ccccc2c(C)c2c1cc(F)c1ccccc12`, the growth inhibition in assay [1] (setting [7]) is 35%; in assay [1] (setting [8]), 87% (active); in assay [1] (at 50.0 µM), 98.2% (active); in assay [2] (setting [7]) it was 25%; in assay [2] (setting [8]), 89% (active); in assay [2] (at 50.0 µM), 98.8% (active). Besides, the growth inhibition was 52% in assay [3] (setting [7]); 90% (active) in assay [3] (setting [8]); 98.1% (active) in assay [3] (at 50.0 µM); 14% in assay [4] (setting [7]); 85% (active) in assay [4] (setting [8]); 98.2% (active) in assay [4] (at 50.0 µM). The growth inhibition in assay [5] (setting [7]) is 15%; in assay [5] (setting [8]), 86% (active); in assay [5] (at 50.0 µM), 98.5% (active); in assay [6] (setting [7]) it was 40%; in assay [6] (setting [8]) it was 88% (active); in assay [6] (at 50.0 µM), 98.2% (active).

As for `CC(C)C1/C(=N/O)CC(c2ccccc2)N(N=O)C1c1ccccc1` (stereo not given), the growth inhibition in assay [1] (setting [7]) was 10%; in assay [1] (setting [8]), 97% (active); in assay [1] (at 50.0 µM) it was 82.3% (active); in assay [2] (setting [7]), -13%; in assay [2] (setting [8]) it was 98% (active); in assay [2] (at 50.0 µM) it was 93% (active). Further, the growth inhibition in assay [3] (setting [7]) is 3%; in assay [3] (setting [8]), 98% (active); in assay [3] (at 50.0 µM), 90.7% (active); in assay [4] (setting [7]) it was 15%; in assay [4] (setting [8]) it was 96% (active); in assay [4] (at 50.0 µM), 87.7% (active). Further, the growth inhibition in assay [5] (setting [7]) is 4%; in assay [5] (setting [8]) it was 98% (active); in assay [5] (at 50.0 µM), 88% (active); in assay [6] (setting [7]) it was -6%; in assay [6] (setting [8]) it was 98% (active); in assay [6] (at 50.0 µM) it was 90.3% (active).

Consider `COc1ccc(C2=C(Cl)C(=O)N(c3ccc(OC)cc3)C(=O)C2(Cl)Cl)cc1`, for which the growth inhibition was 8% in assay [1] (setting [7]); 82% (active) in assay [1] (setting [8]); 85.6% (active) in assay [1] (at 50.0 µM); -10% in assay [2] (setting [7]); 87% (active) in assay [2] (setting [8]); 97.8% (active) in assay [2] (at 50.0 µM). Besides, the growth inhibition in assay [3] (setting [7]) was 9%; in assay [3] (setting [8]), 88% (active); in assay [3] (at 50.0 µM), 67.1%; in assay [4] (setting [7]) it was -4%; in assay [4] (setting [8]), 42%; in assay [4] (at 50.0 µM), 56.8%. In addition, the growth inhibition in assay [5] (setting [7]) is -8%; in assay [5] (setting [8]), 84% (active); in assay [5] (at 50.0 µM), 94.9% (active); in assay [6] (setting [7]), 6%; in assay [6] (setting [8]), 71% (active); in assay [6] (at 50.0 µM) it was 95.8% (active).
